Reference: PubChem BioAssay (NCATS)
Where “and” joins values, the source holds several entries; their conditions need not be identical. Equal values may be shown once. Inconclusive results are not listed. A structure can be active in one record and inactive in another. Calls of active or inactive are those of the source. Calls come from the whole dose curve; as a rule, active = well fitted cell-killing curve with a large enough effect; inconclusive = small, poorly fitted or top-dose-only effect, or effect the other way; inactive = no such curve, though single readings can be large or run the other way.

Legend:
[1] = Viability qHTS for spleen associated tyrosine kinase inhibitor (SYKi) naive MV4-11 cells (AID 1963823); note: nearly all actives have a fitted effect of over 40% in size
In short: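 Luminescence from CellTiter-Glo, developed 10 min at room temperature, gave viability of MV4-11 cells never exposed to SYK inhibitor. Cells (500/well) had been incubated with compounds for 72 hr under standard culture conditions.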

[2] = Viability qHTS for spleen associated tyrosine kinase inhibitor (SYKi) drug resistant MV4-11 cells (AID 1963824); note: nearly all actives have a fitted effect of over 35% in size
In short: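 SYK inhibitor-resistant MV4-11 AML cells, 500 per well, added to predispensed compounds and incubated 72 hr at 37 C, 5% CO2. Viability measured by CellTiter-Glo luminescence after 10 min at room temperature.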
Potency is the fitted concentration of half-maximal effect.

Row | Compound | Potency [1] | Potency [2] | viability (% of control) [1] | viability, % of control [2]
1 | Cc1cc(C)c(CNC(=O)c2cc(-c3ccc(CN4CCOCC4)cc3)cc3c2cnn3C2CCCC2)c(=O)[nH]1 | inactive | inactive and 14.8 µM (active) |  | 
2 | CC1NC(=O)C(Cc2c[nH]c3ccccc23)NC1=O (stereo not drawn) | inactive | inactive |  | 
3 | C[C@@H](O[C@H]1OCCN(Cc2n[nH]nc2CN(C)C)[C@H]1c1ccc(F)cc1)c1cc(C(F)(F)F)cc(C(F)(F)F)c1 | 10.3 µM (active) | 6.51 µM (active) |  | 
4 | COc1ccc(/C=C/C(=O)O[C@@H]2[C@@H](O[C@@H]3O[C@H](CO)[C@@H](O)[C@H](O)[C@H]3O)[C@@H](O)[C@H](O[C@H]3C4C=CO[C@@H](O[C@@H]5O[C@H](CO)[C@@H](O)[C@H](O)[C@H]5O)C4[C@@]4(CO)O[C@@H]34)O[C@H]2C)cc1 (stereo partly drawn) |  |  | 75.2% [at 9.25 µM] (inactive) | 104% [at 9.25 µM] (inactive)
5 | CC1OC(O[C@@H]2[C@@H](O)[C@H](OC(=O)[C@]34CCC(C)(C)C[C@H]3C3=CCC5[C@@]6(C)CC[C@H](O[C@@H]7O[C@H](C(=O)O)[C@@H](O)[C@H](O[C@@H]8OC[C@@H](O)[C@H](O)[C@H]8O)[C@H]7O[C@@H]7O[C@H](CO)[C@H](O)[C@H](O)[C@H]7O)[C@@](C)(C=O)C6CC[C@@]5(C)[C@]3(C)C[C@H]4O)O[C@H](C)[C@@H]2OC2OC(C)C(OC3OCC(O)C(O)C3O)C(O)C2O)C(O)C(O)C1O (stereo partly drawn) |  |  | 94.8% [at 9.25 µM] (inactive) | 106% [at 9.25 µM] (inactive)
6 | OCC(Cc1ccccc1)Nc1nc(Oc2ccc3c(c2)CCC3)nc2c1ncn2Cc1ccc(-c2ccccc2)cc1 (stereo not drawn) | 18.4 µM (active) | 7.31 µM (active) |  | 
7 | CC(=O)CCC1=C(C)C(O[C@@H]2O[C@H](CO)[C@@H](O)[C@H](O)[C@H]2O)C(O)CC1(C)C (stereo partly drawn) | inactive | inactive |  | 
8 | O=C(O)CCc1cc2ccoc2cc1O[C@@H]1O[C@H](CO[C@@H]2OC[C@](O)(CO)[C@H]2O)[C@@H](O)[C@H](O)[C@H]1O | inactive | inactive |  | 
9 | C[C@@H]1O[C@@H](O[C@H]2[C@H](O[C@H]3[C@H](O[C@H]4CC[C@@]5(C)C(CC[C@]6(C)C5CC=C5[C@@H]7CC(C)(C)CC[C@]7(C(=O)O[C@@H]7O[C@H](CO)[C@@H](O[C@@H]8O[C@@H](C)[C@H](O)[C@@H](O)[C@H]8O)[C@H](O)[C@H]7O)CC[C@]56C)C4(C)C)OC[C@H](O)[C@@H]3O)O[C@H](CO)[C@@H](O)[C@@H]2O)[C@H](O)[C@H](O)[C@H]1O (stereo partly drawn) |  |  | 3.73% [at 9.25 µM] (inactive) | 2.33% [at 9.25 µM] (inactive)
